# Hit rate of the full screen: of about 360,000 compounds, about 11,000 (3.1%) were called active. Another 2% or so got no clear call; they are omitted. The entries come from a sample that favours actives as a whole. Unmarked numbers belong to inactive results. Cut-off read from the data, not from the text of the source: active = fluorescence intensity above about 16000; inconclusive = no clear call, values can overlap the other calls; inactive = below that.
# Experiment: counter-screen for toxin protease inhibitors: compound fluorescence, primary screen, artefact control for toxin protease inhibitor project, biochemical, multiplex microsphere, HTS (AID 624483)
# Conditions: compound autofluorescence counterscreen, microsphere flow cytometry; stronger effect = higher value
row,SMILES,fluorescence intensity
1,N#Cc1ccc(C(=O)Nc2nc(-c3cccs3)c(C(=O)C(F)(F)F)s2)cc1,4970
2,CC(C)OC(=O)C(C#N)c1nc2ccccc2nc1N1CCN(Cc2ccccc2)CC1 (stereo not given),2960
3,OC[C@@H]1CN(C2CCCC2)C[C@H](n2cnc3c(NC4CCC4)ncnc32)O1,2860
4,O=C(CCC(=O)Nc1ccccc1)N/N=C/c1ccccc1F,2560
5,COc1ccc(-c2cc(NC=O)c3ncc(-c4cccc(C(=O)N(C)C)c4)n3c2)c(OC)c1,3580
6,Cc1cccc(CN2CCN(C3CN(Cc4cn(Cc5ccccc5F)nn4)S(=O)(=O)C3)CC2)c1 (stereo not given),6290
7,CN(C)c1nc(N)nc(Cn2nnc(-c3ccc(C(F)(F)F)cc3)n2)n1,5180
8,COc1cc(NC(=O)CN2C(=O)NC(C)(c3ccc(OC(F)F)cc3)C2=O)cc(OC)c1OC (stereo not given),3820
9,COc1ccc(S(=O)(=O)N2CCCCC2c2cc(C(=O)NCc3ccc(F)cc3)no2)cc1 (stereo not given),2840
10,Cc1ccc(CNC(=O)C2CCN(S(=O)(=O)c3ccc4nc5c(c(C(=O)O)c4c3)CC(C)CC5)CC2)cc1 (stereo not given),5690
11,Cc1cccc(OCC(O)Cn2c(N3CCCCC3)nc3c2c(=O)[nH]c(=O)n3C)c1 (stereo not given),4090
12,CC(C)CCNC(=O)c1[nH]c(C(F)(F)F)nc1-c1ccccc1,5980
13,CN(C)C1CN(Cc2cn(Cc3ccccc3)nn2)S(=O)(=O)C1 (stereo not given),4320
14,CCOc1ccc(NC(=O)CCNC(=O)c2ccc(Br)cc2)cc1,3030
15,CCN(CC)C(=O)C(=O)c1cn(CC(=O)NCc2ccc3c(c2)OCO3)c2ccccc12,4830
16,Cc1ccc(CNC(=O)CSc2nnc3c(n2)[nH]c2ccc(F)cc23)cc1,5580
17,COc1cc(CNc2ncnc3c2ncn3[C@H]2CN(Cc3cccs3)C[C@@H](CO)O2)cc(OC)c1OC,2940
18,O=C(O)c1ccc(N/N=C/c2cn(-c3ccccc3)nc2-c2cccs2)cc1,3970
19,CC(OC(=O)c1ccccc1OCc1ccc(Cl)cc1)C(N)=O (stereo not given),4810
20,O=S(=O)(NC1CC1)c1ccc2c3c(cccc13)CC2,4730
21,Cc1ccc(SCCSc2ncccn2)cc1,4180
22,Cc1ccc(S(=O)(=O)C(C#N)c2nc3ccccc3nc2N2CCCC2)cc1C (stereo not given),19400 (active)
23,CC(C)(C)SCCSC1=CC(=O)CC(c2ccccc2)C1 (stereo not given),3630
24,O=C(NCCc1ccccn1)c1cccnc1Oc1ccc(Cl)cc1,5560
25,Cc1ccc(NC(=O)c2oc(=O)c3ccccc3c2-c2ccccc2)c(C)c1,2070
26,Fc1ccc(-n2c(Cc3ccccc3)nnc2SCc2nc(-c3ccc(Cl)cc3)no2)cc1,25000 (active)
27,N#CC1=C(N)Oc2cc(N)ccc2C1c1ccccc1 (stereo not given),4230
28,COCOc1cccc(CN2CCC(C)(Oc3ccc(SC)cc3)C2)c1 (stereo not given),3010

row,SMILES,fluorescence intensity
1,CS(=O)(=O)/C(C#N)=C/c1cccn1S(=O)(=O)c1ccc([N+](=O)[O-])cc1,5100
2,CN1OC[C@@H]2CN(S(=O)(=O)c3cccc(C(F)(F)F)c3)[C@H](c3ccc(-c4cc5ccccc5o4)cc3)C[C@@H]21,3760
3,CS(=O)(=O)N(CC(=O)N1CCN(Cc2ccccc2)CC1)c1ccc2c(c1)OCCO2,23300 (active)
4,Cc1ccc(Sc2ccc(NC(=O)c3ccc(F)cc3)cc2C#N)cc1,4940
5,N/C(=N\OC(=O)CCC1CCCCC1)c1ccccn1,16300 (active)
6,COc1ccc(CN2CN(C3CCCC3)CSC2=S)cc1,3230
7,COC(=O)Cc1ccc(OC2(C)CCN(Cc3ccc4c(c3)OCCO4)C2)cc1 (stereo not given),2970
8,CCC1=[N+]([O-])C(C)(/C(C)=N\O)N(O)C1(C)C (stereo not given),9530
9,Cc1nc(C)c(C(=O)Nc2ccc(C)c(F)c2)o1,20400 (active)
10,COc1ccc(C2/C=C\CN(S(=O)(=O)c3cccs3)CC(=O)N2Cc2ccc(F)cc2)cc1 (stereo not given),3100
11,CCCNC(=S)N1CCCC(c2nc3ccccc3[nH]2)C1 (stereo not given),4060
12,Cc1ccc(S(=O)(=O)NCC(=O)N(CC(=O)NC(C)(C)C)Cc2cccs2)cc1,23500 (active)
13,CSc1ccccc1C(=O)NCc1ccccc1,3280
14,CCOC(=O)[C@]12CCCC=C1N(Cc1ccc3c(c1)OCO3)C(=O)[C@H](CC(=O)NCc1cccs1)C2,4370
15,CCOC(=O)N1CCC(NC(=O)C(C)n2c3ccccc3c3cnn(C)c(=O)c32)CC1 (stereo not given),3150
16,COC(=O)[C@@]1(Sc2ccc(C)cc2)CC(=O)N(c2cccc(SC)c2)[C@@H]1c1ccccc1,4090
17,CS(=O)(=O)N1CCN(c2ccc(C(=O)NC3C4CC5CC(C4)CC3C5)cc2[N+](=O)[O-])CC1 (stereo not given),17000 (active)
18,O=C(c1ccccc1)c1cc(-c2ccccn2)c(N2CCOCC2)s1,25300 (active)
19,COc1ccc([N+](=O)[O-])cc1N(CC(O)CN(CC(C)C)CC(C)C)S(=O)(=O)c1ccc(C)cc1 (stereo not given),3790
20,CNC(=O)c1nnc(Cc2ccc(Cl)cc2)o1,4900
21,CC1Cc2ccccc2N1C(=O)CSc1nnc(C2CC2)n1C (stereo not given),4920
22,CCOC(=O)[C@H]1[C@H]2COc3ccc(Cl)cc3[C@@H]2N2C(=O)c3cc(C)ccc3NC(=O)[C@@]12C,3320
23,CCOc1ccc(NC(=O)CSc2nncn2C)cc1,3760
24,CCOC(=O)CNC(=O)CN1C(=O)CCSc2ccccc21,20800 (active)
25,Cc1cc2ccccn2c1C(=O)c1cccc(S(=O)(=O)N2CCOCC2)c1,4300
26,Cc1ccc(CNC(=O)Nc2nnc([C@H]3C[C@H](O)[C@@H](CO)O3)s2)cc1,2810
27,Nc1nnnn1/N=C/c1cccs1,21800 (active)

# From PubChem BioAssay AID624483 (NMMLSC, 2012)
